# Data from the supplement of paper PMC8728848.
# This is one part of a sample in which the strongest signals are shown more often than they occur.
# Assays:
# Experiment in all cases: glycan array binding signal (z-score within array); higher = stronger binding
# Settings in all cases: glycan notation: IUPAC condensed, linker removed
# [1] = biological target: GlcNAc(b1-3)Gal(b1-4)GlcNAc(b1-3)Gal(b1-4)GlcNAc
# In short: (§1)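 The Consortium for Functional Glycomics database supplied 3228 glycan arrays, of which those lacking an available protein sequence were dropped. The binding signal, a within-array Z-score, was averaged across arrays of the same protein sequence and across linkers. Negative scores can be read as non-binding.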
# [2] = biological target: GlcNAc(b1-3)Gal(b1-4)GlcNAc(b1-3)Gal(b1-4)GlcNAc(b1-2)Man(a1-3)[GlcNAc(b1-3)Gal(b1-4)GlcNAc(b1-3)Gal(b1-4)GlcNAc(b1-2)Man(a1-6)]Man(b1-4)GlcNAc(b1-4)GlcNAc
# In short: as §1
# [3] = biological target: GlcNAc(b1-3)Gal(b1-4)GlcNAc(b1-3)Gal(b1-4)GlcNAc(b1-3)Gal(b1-4)GlcNAc(b1-2)Man(a1-3)[GlcNAc(b1-3)Gal(b1-4)GlcNAc(b1-3)Gal(b1-4)GlcNAc(b1-3)Gal(b1-4)GlcNAc(b1-2)Man(a1-6)]Man(b1-4)GlcNAc(b1-4)[Fuc(a1-6)]GlcNAc
# In short: as §1
# [4] = biological target: GlcNAc(b1-3)Gal(b1-4)GlcNAc(b1-3)Gal(b1-4)GlcNAc(b1-3)Gal(b1-4)GlcNAc(b1-3)Gal(b1-4)GlcNAc(b1-2)Man(a1-3)[GlcNAc(b1-3)Gal(b1-4)GlcNAc(b1-3)Gal(b1-4)GlcNAc(b1-3)Gal(b1-4)GlcNAc(b1-3)Gal(b1-4)GlcNAc(b1-2)Man(a1-6)]Man(b1-4)GlcNAc(b1-4)GlcNAc
# In short: as §1
# [5] = biological target: GlcNAc(b1-3)Gal(b1-4)GlcNAc(b1-3)Gal(b1-4)GlcNAc(b1-3)Gal(b1-4)GlcNAc(b1-3)Gal(b1-4)GlcNAc(b1-2)[GlcNAc(b1-3)Gal(b1-4)GlcNAc(b1-3)Gal(b1-4)GlcNAc(b1-3)Gal(b1-4)GlcNAc(b1-3)Gal(b1-4)GlcNAc(b1-6)]Man(a1-6)[GlcNAc(b1-3)Gal(b1-4)GlcNAc(b1-3)Gal(b1-4)GlcNAc(b1-3)Gal(b1-4)GlcNAc(b1-3)Gal(b1-4)GlcNAc(b1-2)Man(a1-3)]Man(b1-4)GlcNAc(b1-4)[Fuc(a1-6)]GlcNAc
# In short: as §1
# [6] = biological target: GlcNAc(b1-3)Gal(b1-4)GlcNAc(b1-6)[Gal(b1-3)]GalNAc
# In short: as §1
# GlcNAc(b1-3)Man = biological target: GlcNAc(b1-3)Man
# In short: as §1
# Kdn(a2-6)Gal(b1-4)GlcNAc = biological target: Kdn(a2-6)Gal(b1-4)GlcNAc
# In short: as §1
# [7] = biological target: Man(a1-3)[Man(a1-6)]Man(a1-6)[Man(a1-3)]Man(b1-4)GlcNAc(b1-4)GlcNAc
# In short: as §1
# Man(b1-4)GlcNAc = biological target: Man(b1-4)GlcNAc
# In short: as §1
# Neu5Ac(a2-3)Gal = biological target: Neu5Ac(a2-3)Gal
# In short: as §1
# [8] = biological target: Neu5Ac(a2-3)Gal(b1-3)GlcNAc(b1-2)Man(a1-3)[GlcNAc(b1-4)][Neu5Ac(a2-3)Gal(b1-3)GlcNAc(b1-2)Man(a1-6)]Man(b1-4)GlcNAc(b1-4)GlcNAc
# In short: as §1
# [9] = biological target: Neu5Ac(a2-3)Gal(b1-3)GlcNAc(b1-2)[Neu5Ac(a2-3)Gal(b1-3)GlcNAc(b1-4)]Man(a1-6)[Neu5Ac(a2-3)Gal(b1-3)GlcNAc(b1-2)Man(a1-3)]Man(b1-4)GlcNAc(b1-4)GlcNAc
# In short: as §1
# [10] = biological target: Neu5Ac(a2-3)Gal(b1-3)GlcNAc(b1-3)Gal(b1-4)GlcNAc
# In short: as §1
# [11] = biological target: Neu5Ac(a2-3)Gal(b1-3)GlcNAc6S
# In short: as §1
# [12] = biological target: Neu5Ac(a2-3)Gal(b1-3)[Fuc(a1-4)]GlcNAc
# In short: as §1
# [13] = biological target: Neu5Ac(a2-3)Gal(b1-3)[Neu5Ac(a2-6)]GlcNAc(b1-3)[Fuc(a1-3)[Gal(b1-4)]GlcNAc(b1-6)]Gal(b1-4)Glc
# In short: as §1
# [14] = biological target: Neu5Ac(a2-3)Gal(b1-4)GlcNAc(b1-2)Man(a1-3)[Neu5Ac(a2-3)Gal(b1-4)GlcNAc(b1-2)Man(a1-6)]Man(b1-4)GlcNAc(b1-4)[Fuc(a1-6)]GlcNAc
# In short: as §1
# [15] = biological target: Neu5Ac(a2-3)Gal(b1-4)GlcNAc(b1-3)Gal(b1-4)GlcNAc(b1-3)[Neu5Ac(a2-3)Gal(b1-4)GlcNAc(b1-3)Gal(b1-4)GlcNAc(b1-6)]GalNAc
# In short: as §1
# [16] = biological target: Neu5Ac(a2-3)Gal(b1-4)GlcNAc(b1-6)[Neu5Ac(a2-3)Gal(b1-3)]GalNAc
# In short: as §1
# [17] = biological target: Neu5Ac(a2-3)Gal(b1-4)GlcNAc6S
# In short: as §1
# [18] = biological target: Neu5Ac(a2-3)Gal(b1-4)[Fuc(a1-3)]GlcNAc(b1-3)Gal(b1-4)GlcNAc
# In short: as §1
# Neu5Ac(a2-3)GalNAc = biological target: Neu5Ac(a2-3)GalNAc
# In short: as §1
# [19] = biological target: Neu5Ac(a2-3)[GalNAc(b1-4)]Gal(b1-4)Glc
# In short: as §1
# [20] = biological target: Neu5Ac(a2-6)Gal(b1-4)GlcNAc(b1-2)Man
# In short: as §1
# [21] = biological target: Neu5Ac(a2-6)Gal(b1-4)GlcNAc(b1-2)[Neu5Ac(a2-6)Gal(b1-4)GlcNAc(b1-6)]Man(a1-6)[Neu5Ac(a2-6)Gal(b1-4)GlcNAc(b1-2)Man(a1-3)][GlcNAc(b1-4)]Man(b1-4)GlcNAc(b1-4)GlcNAc
# In short: as §1
# [22] = biological target: Neu5Ac(a2-6)Gal(b1-4)GlcNAc(b1-3)Gal(b1-4)GlcNAc(b1-6)[Gal(b1-3)]GalNAc
# In short: as §1
# [23] = biological target: Neu5Ac(a2-6)Gal(b1-4)GlcNAc(b1-3)GalNAc
# In short: as §1
# [24] = biological target: Neu5Ac(a2-6)Gal(b1-4)GlcNAc(b1-3)[Neu5Ac(a2-6)Gal(b1-4)GlcNAc(b1-6)]GalNAc
# In short: as §1
# [25] = biological target: Neu5Ac(a2-6)Gal(b1-4)GlcNAc(b1-6)[Gal(b1-3)]GalNAc
# In short: as §1
# [26] = biological target: Neu5Ac(a2-6)Gal(b1-4)GlcNAc6S
# In short: as §1
# [27] = biological target: Neu5Ac(a2-6)GalNAc(b1-4)GlcNAc
# In short: as §1
# [28] = biological target: Neu5Ac(a2-6)GlcNAc(b1-4)GlcNAc
# In short: as §1
# [29] = biological target: Neu5Ac(a2-8)Neu5Ac(a2-3)Gal(b1-3)GalNAc(b1-4)[Neu5Ac(a2-8)Neu5Ac(a2-3)]Gal(b1-4)Glc
# In short: as §1
# [30] = biological target: Neu5Ac(a2-8)Neu5Ac(a2-3)Gal(b1-4)GlcNAc
# In short: as §1
# [31] = biological target: Neu5Ac(a2-8)Neu5Ac(a2-8)Neu5Ac(a2-3)[GalNAc(b1-4)]Gal(b1-4)Glc
# In short: as §1
binder,measurement,setting,value
ArathEULS3 TAP (Arabidopsis thaliana) (protein) IDENLYFQGGSMDEKTTGWRGGHVVEGLAGELEQLRARLEHHPQGQREPGGGGSLEITSLYKKAGFMEHHHQHHRHHQRDDGEDDRQSFGVPPPHVDAPPQPHGLYQSQPHFDPYAPTPQAPAPYRSETQFEPHAPPPYRSEPYFETPAPPPSFGHVSHVGHQSPNESYPPEHHRYGGYQQPSNSLLESHGDHSGVTHVAHHSSNQPQSSSGVYHKPDENRLPDNLAGLAGRATVKVYSKAEPNYNLTIRDGKVILAPADPSDEAQHWYKDEKYSTKVKDADGHPCFALVNKATGEAMKHSVGATHPVHLIRYVPDKLDESVLWTESKDFGDGYRTIRMVNNTRLNVDAYHGDSKSGGVRDGTTIVLWDWNKGDNQLWKIFPF,glycan array binding signal (z-score),[1],0.442
same,glycan array binding signal (z-score),[2],2.26
same,glycan array binding signal (z-score),[3],2.42
same,glycan array binding signal (z-score),[4],0.229
same,glycan array binding signal (z-score),[5],3.16
same,glycan array binding signal (z-score),[6],-0.045
same,glycan array binding signal (z-score),GlcNAc(b1-3)Man,0.29
same,glycan array binding signal (z-score),Kdn(a2-6)Gal(b1-4)GlcNAc,0.575
same,glycan array binding signal (z-score),[7],3.03
same,glycan array binding signal (z-score),Man(b1-4)GlcNAc,-0.658
same,glycan array binding signal (z-score),Neu5Ac(a2-3)Gal,-1.33
same,glycan array binding signal (z-score),[8],-1.32
same,glycan array binding signal (z-score),[9],1.77
same,glycan array binding signal (z-score),[10],-0.43
same,glycan array binding signal (z-score),[11],0.337
same,glycan array binding signal (z-score),[12],0.016
same,glycan array binding signal (z-score),[13],2.31
same,glycan array binding signal (z-score),[14],-0.12
same,glycan array binding signal (z-score),[15],0.575
same,glycan array binding signal (z-score),[16],-1.05
same,glycan array binding signal (z-score),[17],-0.296
same,glycan array binding signal (z-score),[18],2.91
same,glycan array binding signal (z-score),Neu5Ac(a2-3)GalNAc,0.618
same,glycan array binding signal (z-score),[19],0.447
same,glycan array binding signal (z-score),[20],0.021
same,glycan array binding signal (z-score),[21],-0.647
same,glycan array binding signal (z-score),[22],-0.634
same,glycan array binding signal (z-score),[23],0.12
same,glycan array binding signal (z-score),[24],0.364
same,glycan array binding signal (z-score),[25],0.429
same,glycan array binding signal (z-score),[26],-0.553
same,glycan array binding signal (z-score),[27],0.004
same,glycan array binding signal (z-score),[28],1.18
same,glycan array binding signal (z-score),[29],2.9
same,glycan array binding signal (z-score),[30],-0.433
same,glycan array binding signal (z-score),[31],-0.112
